Source: PubChem (National Center for Advancing Translational Sciences (NCATS))
Only some compounds are listed: those with a hit (about 3.5% of all), similar ones and a draw of the others.
RE007 growth inh – qHTS Assay for Inhibitors of the HIV-1 protein Vpr; S. pombe RE007 Vpr strain, BacTiter-Glo ATP luminescence, 24 h; Potency, µM (titrated, usually from 92.2 µM), for the others: top-dose activity change, negative = less growth, actives largely listed as inhibitors; hit rate 0.21% among 360,000; AID 651644, 2012; active = well fitted falling curve with a large enough effect; inconclusive = small, poorly fitted or top-dose-only effect; inactive = no such curve, though single readings can be large or run the other way; note: % is set by controls: 0 for no effect and ±100 for the full control effect; nearly all actives have a fitted effect of over 50% in size
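Fission yeast strain RE007, carrying one chromosomally integrated HIV-1 vpr copy, was seeded at OD 0.01 in PMG+AL medium with 23 nL pinned compound. After 24 h at 30 °C and 99% humidity, viability was read by BacTiter-Glo luminescence.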
NS1 inh – qHTS Assay for Inhibitors of Influenza NS1 Protein Function. Potency, µM (doses to about 46.1 µM), without a hit: top-dose activity, positive = more growth. hit rate 0.4% among 270,000; calls by dose curve; note: actives are rising curves; nearly all actives have a fitted effect of over 50% in size
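Compounds were scored for reversing the slow growth caused by influenza A NS1 in S. cerevisiae, measured by optical density at 600 nm. Assay medium contained 2% galactose at pH 6.0; NS1-free yeast of the same strain were the positive control.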
Tb PYK inh – qHTS of Trypanosoma Brucei Inhibitors. Potency, µM (series often up to 76.8 µM), without a hit: at the top dose activity, negative = inhibition, most hits filed as inhibitors. TbPYK enzyme, Kinase-Glo Plus ATP luminescence, 45 min. pyruvate kinase (Trypanosoma brucei), Q57TT1. hit rate 0.12% among 410,000; note: % is set by controls: 0 for no effect and ±100 for the full control effect; nearly all actives have a fitted effect of over 50% in size
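Screened from lowest to highest concentration, compounds were pinned into TbPYK/substrate mixtures, and ADP (130 uM final) was added. Plates sat at room temperature for 45 min prior to Kinase-Glo Plus detection by luminescence.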
Sm TGR block – qHTS Assay for the Inhibitors of Schistosoma Mansoni Peroxiredoxins | hit rate 3% among 360,000 | purified TGR, DTNB reduction, TNB absorbance 405 nm | Potency, µM (top dose mostly 114 µM), without a hit: at the highest dose activity change, negative = inhibition, usual class: inhibitors | Schistosoma mansoni thioredoxin glutathione reductase (TGR), Q962Y6; note: % is set by controls: 0 for no effect and ±100 for the full control effect; nearly all actives have a fitted effect of over 60% in size
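Kinetic colorimetric format: TGR-catalysed, NADPH-driven DTNB reduction monitored via TNB absorbance. Enzyme dispensed at 20 nM; compound exposure 15 min at room temperature before reaction start.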
FBPA Giardia inh – qHTS Assay for Inhibitors of Fructose-1,6-bisphosphate Aldolase from Giardia Lamblia; AID 2451, 2010; purified Giardia FBPA; Potency, µM (top dose mostly 59.6 µM), without a hit: at the highest dose activity, negative = inhibition, actives largely listed as inhibitors; hit rate 0.71% among 290,000; note: % is set by controls: 0 for no effect and ±100 for the full control effect; nearly all actives have a fitted effect of over 55% in size
Target sequence (A8B2U2 whole entry, looked up): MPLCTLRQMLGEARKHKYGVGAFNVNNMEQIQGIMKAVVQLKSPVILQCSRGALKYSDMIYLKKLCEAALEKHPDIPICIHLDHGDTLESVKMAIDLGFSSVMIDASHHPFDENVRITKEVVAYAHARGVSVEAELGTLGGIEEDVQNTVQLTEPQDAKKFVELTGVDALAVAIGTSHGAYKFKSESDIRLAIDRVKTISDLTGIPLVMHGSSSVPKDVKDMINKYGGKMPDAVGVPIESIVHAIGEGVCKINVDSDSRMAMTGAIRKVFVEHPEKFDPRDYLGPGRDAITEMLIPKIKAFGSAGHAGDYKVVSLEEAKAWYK
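Giardia FBPA (40 nM reagent) was preincubated 10 min at RT with compound (up to 57.5 uM final), then substrate plus GAPDH/TPI/NAD/arsenate coupling system with diaphorase/resazurin was added; resorufin fluorescence (525/598 nm) was read after 20 min.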
LmPK inhibitor – qHTS Assay for Inhibitors of Leishmania Mexicana Pyruvate Kinase (LmPK) | Potency, µM (titrated, usually from 57.5 µM), for the others: top-dose activity change, negative = inhibition, actives largely listed as inhibitors | hit rate 0.37% among 290,000 | purified LmPK, Kinase-Glo ATP luminescence, 1 h; note: % is set by controls: 0 for no effect and ±100 for the full control effect
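0.1 nM LmPK, 0.5 mM PEP, 0.1 mM ADP; 50 mM imidazole pH 7.2, 7 mM MgCl2, 50 mM KCl; 1 h RT. Kinase-Glo luminescence readout, normalized to no-enzyme (full inhibition) and uninhibited wells.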
* = called active by the depositor; ? = inconclusive; nt = not tested or not shown; ! = not confirmed by another sample; [ ] = dose if it differs, or a comment. Unless noted, calls come from the whole dose curve; as a rule, active = well fitted curve in the direction sought with a large enough effect; inconclusive = small, poorly fitted or top-dose-only effect, or another doubt; inactive = no such curve, though single readings can be large; an effect the other way counts as inactive or inconclusive. Potency is the fitted concentration of half-maximal effect.

SMILES	RE007 growth inh	NS1 inh	Tb PYK inh	Sm TGR block	FBPA Giardia inh	LmPK inhibitor
COc1ccc(-n2cccc2/C=C2\C(=N)N3N=C(c4ccco4)SC3=NC2=O)cc1	2%	nt	-1%	-28%	7%	-1%
CCOc1ccc2c(c1)nc(SCC(=O)c1ccc(Br)s1)n2C	-4%	22%	-27%	35µM*	-14%	-3%
CCCn1c(-c2ccncc2)n[nH]c1=S	11%	1%	?	0%	?	-3%
CC(C)CCOc1ccc(C(=O)CCNC(C)C(=O)O)cc1 (stereo not given)	nt	-14%	nt	1µM*	-5%	6%
Oc1cc2c(cc1C(c1ccc(Cl)c(Cl)c1)N1CCCC1)OCO2 (stereo not given)	?	24%	?	0.5µM*	?	4%
O=C1CC(N2CC=C(c3ccccc3)CC2)C(=O)N1c1ccc(F)cc1 (stereo not given)	?	-41%	-3%	8.9µM*	?	3%
Nn1c(Cc2ccccc2)n[nH]c1=S	8%	0%	-24%	-1%	-16%	2%
Oc1c(CN2CCOCC2)ccc2ccccc12	-29%	14%	1%	0.56µM*	?	4%
CCC(C(=O)N1CCN(c2ccccc2F)CC1)n1nc(C)c2sc3ccccc3c2c1=O (stereo not given)	nt	nt	-3%	-2%	nt	nt
Cn1ncc(Cl)c1C(=O)NCc1ccco1	11%	1%	0%	18µM*	0%	2%
Cc1ccc2cc(CN(CC3CCCO3)S(=O)(=O)c3ccccc3)c3nnnn3c2c1 (stereo not given)	10%	10%	-4%	7%	2%	7%
CCN1/C(=C/C(=O)c2ccco2)Sc2ccccc21	-24%	-148%	3%	20µM*	?	-2%
CC(=O)NC(c1cccs1)c1cc(F)c2cccnc2c1O (stereo not given)	nt	nt	-7%	50µM*!	nt	nt
O=C1S/C(=C\c2ccc(N3CCOCC3)o2)C(=O)N1Cc1ccc(F)cc1	?	-1%	?	5µM*	?	-4%
COc1ccc(C(=O)Nc2ccc3nc(SCC(=O)N4CCCc5ccccc54)sc3c2)cc1	nt	nt	3%	-1%	nt	nt
Cc1ccc(-c2ccc(CCC(=O)O)n2NC(=O)c2ccco2)cc1	-10%	-4%	-7%	?	-1%	-4%
CCCCC(O)(CCN1CCOCC1)c1ccc(Cl)cc1 (stereo not given)	12%	-16%	7%	35µM*	-5%	1%
O=S(=O)(NCC(c1ccco1)S(=O)(=O)c1cccs1)c1ccc(F)c(C(F)(F)F)c1 (stereo not given)	nt	nt	-5%	0.1µM*	nt	nt
Cc1ccccc1Nc1nnc(-c2ccc(C)c(S(=O)(=O)N3CCCCC3)c2)c2ccccc12	nt	nt	2%	1%	nt	nt
c1ccc(-c2nc(-c3ccco3)n3ccccc23)cc1	-27%	?	3%	11µM*	-24%	2%
CCc1ccccc1NC(=O)Cn1nc2c3cc(F)ccc3n(Cc3cccc(C)c3)cc-2c1=O	nt	nt	1%	8%	nt	nt
O=C(NC(=S)Nc1ccc(NC(=O)c2ccccc2)cc1)c1ccc(F)cc1	21%	14%	-5%	-8%	nt	10%
O=C1CC(c2ccc3c(c2)OCO3)c2cc(O)ccc2O1 (stereo not given)	nt	nt	nt	nt	-9%[89.2 µM]	nt
CCOCCCN(C(=O)Cn1nnc2ccccc21)C(C(=O)NCc1ccco1)c1ccncc1 (stereo not given)	11%	-4%	-6%	16µM*	-25%	5%
C=CCNC(=O)C1CC2Cn3c(nc4ccccc43)C2N1C (stereo not given)	0%	2%	0%	?	-2%	-2%
SMILES	RE007 growth inh	NS1 inh	Tb PYK inh	Sm TGR block	FBPA Giardia inh	LmPK inhibitor
COC(=O)c1ccc(NC(=O)Cn2ccn3nc(-c4ccc(OC)cc4)cc3c2=O)cc1	nt	nt	2%	6%	nt	nt
Cc1c2cnn(CC(=O)NCCc3ccccc3)c(=O)c2c(C)n1Cc1ccccc1	nt	nt	-6%	10%	nt	nt
Cc1ccc(-n2c(C3CC3c3ccc(Cl)cc3)n[nH]c2=S)cc1 (stereo not given)	-3%	18%	?	-1%	9%	7.9µM*
CCCC[C@H](NC(=O)[C@H](CC(C)C)NC(=O)[C@@H](Cc1c[nH]c2ccccc12)NC(=O)[C@H](Cc1ccccc1)NC(=O)[C@@H](Cc1c[nH]c2ccccc12)NC(=O)[C@H](CC(N)=O)NC(=O)[C@@H](Cc1c(Cl)cccc1Cl)NC(=O)[C@@H]1CCCN1C(=O)[C@H](Cc1ccccn1)NC(=O)[C@@H]1CCCN1C(=O)[C@H](N)CCCCNC(=O)c1cccnc1)C(N)=O	nt	nt	nt	nt	2%	nt
COc1ccc(OCC2CCNCC2)cc1	-3%	6%	-6%	35µM*	-7%	0%
O=C(CSc1c2c(nc3ccccc13)CCC2)Nc1ccc(F)cc1F	nt	nt	1%	1%	nt	nt
COC(=O)c1cccc(-n2sc3ccccc3c2=O)c1	?	nt	6.3µM*	?	nt	nt
Cc1ccc(C(=O)N/C(=C\c2ccc(-c3ccccc3[N+](=O)[O-])o2)C(=O)NCCCN2CCOCC2)cc1	-12%	-9%	-2%	35µM*	nt	0%
COc1cc(/C=N/Nc2ccc(F)cc2F)cc(OC)c1O	2%	-19%	?	25µM*	?	-1%
Cc1c(NS(=O)(=O)c2cccc([N+](=O)[O-])c2)c(=O)n(-c2ccccc2)n1C	1%	2%	9%	28µM*	-1%	3%
COc1ccc(S(=O)(=O)Nc2ccc(O)c3ccccc23)cc1	-23%	?	-19%	20µM*	8%	15%
CC(C)CN(CCNC(=O)c1cn(C)c2ccc(S(=O)(=O)N3CCCCCC3)cc2c1=O)CC(C)C	nt	nt	0%	-1%	nt	nt
CCNC(=S)NNC(=O)c1cccn(Cc2ccc(Cl)cc2Cl)c1=O	-2%	?	?	-2%	2%	7%
COC(=O)c1ccc(NC(=S)NC2CC(C)(C)NC(C)(C)C2)cc1	1%	9%	-1%	-14%	2%	0%
CCCOc1ccc(N2C(=O)CC(N(O)c3ccccc3)C2=O)cc1 (stereo not given)	0%	14%	1%	?	2%	-3%
Cc1nn(CCc2n[nH]c(=S)n2-c2ccc(F)c(Cl)c2)c(C)c1[N+](=O)[O-]	-9%	nt	6.3µM*	19%	-9%	?
CCOC(=O)c1cc(-c2ccc(F)cc2)n(CCC(=O)NCc2ccccc2OC)c1C	nt	nt	4%[15.4 µM]	6%	nt	nt
CC1(C)CC(=O)C(C=NCCN2CCOCC2)=C(O)C1	3%	7%	6%	?	-1%	-4%
CC(CNc1nc2ccccc2c2nc(-c3ccccc3)nn12)c1ccccc1 (stereo not given)	nt	nt	1%	1%	nt	nt
Cn1c(=O)c2[nH]c(N=NNc3ccccc3F)nc2n(C)c1=O	0%	-4%	5%	40µM*	?	-7%
CC(=O)N1CCn2c3c(c4cc(C)ccc42)CCCC31 (stereo not given)	5%	-35%	-12%	-12%[57.1 µM]	6%	-2%
Cn1c(-c2ccccc2)c(C(=O)CCl)c2ccccc21	-20%	-7%	-3%	6.3µM*	-1%	3%
Cc1cccn2c(=O)cc(CSc3nnc(NC(=O)COc4ccc(F)cc4)s3)nc12	nt	nt	4%	4%	nt	nt
CCCCCC(=O)NNC(=S)NC(=O)c1cccc([N+](=O)[O-])c1	nt	-9%	?	1.6µM*	?	0%
